The values below come from PubChem BioAssay (NCI).

Common to all, as to assay: NCI-60 one-dose screen, 48 h (100 = growth as untreated, 0 = no growth, -100 = all killed)
Common to all, as to conditions: 10 µM

The subject of experiment [1] is NCI-H23 lung.
Experiment [2] concerns NCI-H226 lung.
The test system of experiment [3] is NCI-H322M lung.
The subject of experiment [4] is HOP-62 NSCLC.
The subject of experiment [5] is NCI-H460 lung.
Experiment [6] has as its system NCI-H522 lung.
The subject of experiment [7] is A549/ATCC NSCLC.
The test system of experiment [8] is 786-0 renal.
Experiment [9] has as its system COLO 205 colon.
For experiment [10], the system named is HOP-92 NSCLC.

The panel holds about 83,000 compounds, 20% with a hit somewhere; the sample as a whole holds those more often.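 Plates (96-well) were seeded with cells, treated with compound at one concentration, and incubated for 48 hours before percent growth was determined.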 Unmarked numbers belong to inactive results. Active and inactive are the calls of the source. The calls were made as follows: active = growth percent below 10; inactive = the rest.

For the compound `C=CCNC(=O)c1ccc(OC)cc1`, the growth in [1] is 99.5%; in experiment [2], 99.4%; in experiment [3], 98.5%; in experiment [4], 109%; in experiment [5] it was 114%; in [6] it was -12.1% (active). In addition, the values for the growth in experiment [7], in experiment [8] and in [9] were 50.4%, 107% and 109%, respectively.

Regarding `CN(C)c1ccc2nc3ccc(=N)cc-3sc2c1`, the growth in [1] is 14.7%; in experiment [2] it was 77.1%; in experiment [3] it was 85.4%; in [4], 54.4%; in experiment [5], 56.7%; in experiment [6] it was 14.7%. Besides, the growth in [7] was 13.6%; in experiment [8], 66.2%.

Regarding `O=C(/C=C\c1ccc(O)cc1)c1ccccc1`, the growth in [1] was 102%; in [2] it was 107%; in experiment [3], 101%; in [4], 110%; in experiment [5] it was 113%; in [6], -31.4% (active). Also, the growth in experiment [7] is 94.2%; in experiment [8], 97.8%; in experiment [9] it was 98%.

For `COc1cc(C(=O)NC(=S)Nc2ccc3ccccc3c2)cc(OC)c1OC`, the growth in experiment [1] is 82.5%; in experiment [2] it was 88.9%; in experiment [3], 101%; in experiment [4] it was 95.8%; in [5], 107%; in experiment [6] it was -23.4% (active). In addition, the growth in experiment [7] was 89.7%; in [8], 116%; in experiment [9], 84.2%.

As for `CC(C)(C)c1cc(O)c(C(C)(C)C)cc1O`, the growth in experiment [1] is 96.3%; in [2] it was 67.8%; in [3] it was 100%; in [4] it was 105%; in [5], 96.3%; in [6] it was 63.3%. In addition, the growth in experiment [7] was 87.4%; in experiment [8], 95.8%; in experiment [9], 108%.

With `CC1(C(=O)O)NC(C(=O)O)Cc2c1[nH]c1ccccc21` (stereo not drawn), the growth was 101% in [1]; 93.8% in [2]; 91.5% in experiment [3]; 102% in experiment [4]; 105% in [5]; 92.6% in experiment [6]. The growth in experiment [7] is 101%; in experiment [8], 104%; in [9] it was 104%.

Regarding `O=C(Nc1cccc(NC(=O)Nc2cc(C(F)(F)F)ccc2Cl)c1)Nc1cc(C(F)(F)F)ccc1Cl`, the growth in experiment [1] is 20.4%; in experiment [2] it was 34.3%; in [3], 38%; in experiment [4], 21.8%; in [5], 4.58% (active); in [6], -27.7% (active). Besides, the results for the growth in [7], in [8] and in experiment [9] were 11.6%, 51.7% and 1.37% (active), respectively.

Take `COC(=O)c1ccccc1Br`: the growth in experiment [1] was 107%; in [2] it was 104%; in experiment [3], 95.6%; in experiment [4] it was 77.9%; in experiment [5] it was 107%; in [6] it was 94.2%. Further, the growth was 103% in experiment [7], 97% in experiment [8] and 116% in [9].

Take `CCOC(=O)c1ccc(Nc2sc(C(=O)c3cccc([N+](=O)[O-])c3)c(N)c2C#N)cc1`: the growth in experiment [1] is 34.2%; in experiment [2], 41%; in experiment [3], 55%; in experiment [4], 27.3%; in experiment [5], 4.75% (active); in [6], 5.23% (active). Further, the values for the growth in experiment [7] and in experiment [8] were 48.3% and 24.7%, respectively.

For the compound `Cc1ccncc1C(N)=O`, the growth in [1] was 119%; in experiment [2], 95.4%; in experiment [3] it was 104%; in [4], 98.6%; in [5], 101%; in experiment [6], 101%. Further, the growth in experiment [7] is 108%; in [8], 106%; in experiment [9], 124%.

As to `CCCC[P+](c1ccccc1)(c1ccccc1)c1ccccc1`, the growth in [1] is 44.4%; in experiment [2] it was 67%; in experiment [3], 95.1%; in experiment [4], 80.2%; in [5], 53.4%; in experiment [6], 39.6%. Further, the values for the growth in experiment [7], in experiment [8] and in [9] were 53.7%, 98.9% and 32.2%, respectively.

For the compound `CCc1nn(Cc2ccccc2)c2nc(C)c(CCc3ccccc3)c(Cl)c12`, the growth was 101% in experiment [1]; 90.7% in experiment [2]; 79.5% in [3]; 104% in experiment [4]; 90.8% in experiment [5]; 9.07% (active) in experiment [10]. In addition, the growth is 85% in [8] and 110% in experiment [9].

Regarding `Cc1cc(C)cc(NCCC#N)c1`, the growth in experiment [1] is 108%; in experiment [2] it was 112%; in [3] it was 118%; in experiment [4] it was 115%; in [5], 107%; in [6], 106%. In addition, the growth in experiment [7] was 151%; in [8] it was 111%; in experiment [9] it was 131%.

Turning to `COc1cc(CN)ccc1O`, the growth in [1] was 99.4%; in [2], 99.8%; in experiment [3], 89.7%; in experiment [4], 98.3%; in [5], 91.4%; in [6], 88%. Besides, the growth in experiment [7] was 98.6%; in experiment [8], 100%.

Turning to `O=C(O)C(O)c1ccccc1` (stereo not drawn), the growth in experiment [1] was 101%; in experiment [2], 99.1%; in experiment [3] it was 99.6%; in [4], 116%; in [5] it was 107%; in experiment [6], 103%. Also, the results for the growth in experiment [7], in [8] and in experiment [9] were 105%, 98.8% and 109%, respectively.

For `O=C(c1ccccc1)C1CCC1`, the growth is 102% in experiment [1]; 102% in experiment [2]; 101% in experiment [3]; 94.5% in experiment [4]; 107% in experiment [5]; 85.9% in experiment [6]. Also, the growth was 71.6% in experiment [7], 107% in experiment [8] and 112% in [9].

For `Cc1nc2ccccc2c(C(=O)O)c1O`, the growth in experiment [1] is 104%; in experiment [2] it was 91%; in experiment [3], 117%; in experiment [4] it was 88.3%; in experiment [5], 110%; in [6] it was 104%. In addition, the growth in experiment [7] and in [8] was 103% in each case.
